Laboratory results published in PubChem BioAssay AID753 (Emory University Molecular Libraries Screening Center, 2007).
Some of the results follow. Records with an inconclusive call do not appear. Activity calls are given as the source filed them.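 How the source made its calls: active means percent of control activity at or below 60%; inconclusive means HPLC trace unusable from injection failure or solvent front hiding peaks; inactive means the rest, plus ubiquitin peak ratio over a set limit.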

The molecules below were run against Ubiquitin carboxyl-terminal hydrolase BAP1 (Homo sapiens) (UniProt Q92560) (assay: BAP1 deubiquitinase inhibitors, hit retest, confirmation, orthogonal assay, biochemical, Ub-ethyl ester substrate, HPLC readout (AID 753)). Settings: purified BAP1, Ub-ethyl ester hydrolysis; at 20 µM, stronger effect = lower value.
Sequence of Ubiquitin carboxyl-terminal hydrolase BAP1 (Homo sapiens) (Q92560 whole entry, looked up): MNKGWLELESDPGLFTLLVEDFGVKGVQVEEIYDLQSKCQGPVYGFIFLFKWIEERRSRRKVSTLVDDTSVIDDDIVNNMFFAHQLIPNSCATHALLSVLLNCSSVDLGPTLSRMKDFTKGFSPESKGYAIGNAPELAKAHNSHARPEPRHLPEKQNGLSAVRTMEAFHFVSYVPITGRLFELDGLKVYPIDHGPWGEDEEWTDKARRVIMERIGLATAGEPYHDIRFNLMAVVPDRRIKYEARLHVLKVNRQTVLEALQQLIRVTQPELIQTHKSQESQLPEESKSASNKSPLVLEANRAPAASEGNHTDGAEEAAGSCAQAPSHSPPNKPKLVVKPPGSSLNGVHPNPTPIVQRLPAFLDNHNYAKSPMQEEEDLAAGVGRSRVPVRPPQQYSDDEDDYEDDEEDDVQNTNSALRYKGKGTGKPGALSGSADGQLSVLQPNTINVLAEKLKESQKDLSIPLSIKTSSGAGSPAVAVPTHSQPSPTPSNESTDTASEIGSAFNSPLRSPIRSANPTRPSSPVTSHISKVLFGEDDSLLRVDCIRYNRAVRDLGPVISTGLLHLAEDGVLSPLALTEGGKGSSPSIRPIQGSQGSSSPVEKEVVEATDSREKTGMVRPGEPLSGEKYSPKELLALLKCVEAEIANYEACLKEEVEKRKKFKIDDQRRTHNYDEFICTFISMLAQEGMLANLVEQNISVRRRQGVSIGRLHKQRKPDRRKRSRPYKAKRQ

% of control activity, inactive:
Fc1ccc2nc(Nc3nc4c(s3)CCCC4)sc2c1 142%
Fc1ccc(-c2ccc(-c3nn4c(-c5ccco5)nnc4s3)o2)cc1 106%
N#Cc1c(/N=C/N2CCCC2)oc(-c2ccccc2)c1-c1ccccc1 111%
CCC(c1nnnn1C1CCCC1)N(Cc1cccs1)Cc1cc2cccc(C)c2[nH]c1=O (configuration not stated) 99.7%
C=CCn1c2ccccc2c2nnc(SC(CC)C(=O)Nc3nc(C)c(C(=O)OCC)s3)nc21 (configuration not stated) 73.6%
O=c1c2ccccc2nc(CSc2nnnn2-c2ccccc2)n1-c1ccccc1 83.3%

outcome, inactive:
CCOc1ccc(CN(Cc2ccco2)C(c2cccs2)c2nnnn2C(C)(C)C)cc1 (configuration not stated)
